# Tgondii IFNg = T. gondii growth inhibition under IFN-gamma. Toxoplasma gondii growth in IFN-gamma-treated host cells; hits give low values. activity change, negative = inhibition, % (test concentration not listed). actives 3.8% (n = 69,000). AID 1259416; in the data active = activity change below about -70%, passing the limit was not always enough;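 also: host cells are HeLa cells infected with Toxoplasma gondii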
# * hit, by the source's call; i = inactive. This is one part of a sample in which hits are shown more often than they occur.
SMILES,Tgondii IFNg
COC(=O)c1ccccc1NC(=O)CN(c1ccc(OC)c(OC)c1)S(C)(=O)=O,-4.7
Cc1cc(C2CCCN2C(=O)c2cc(C)sc2NC(=O)C(C)(C)C)on1 (centres undefined),-15.1
COc1ccc(S(=O)(=O)N(C)C[C@@H]2Oc3c(NC(=O)c4nc5ccccc5s4)cccc3C(=O)N([C@H](C)CO)C[C@@H]2C)cc1,-40.2
c1cc(-c2ccn[nH]2)cc(-n2cnnc2)c1,70.9
Cc1ncc(NC(=O)c2ccc(CN3CCN(C)CC3)c(C(F)(F)F)c2)cc1Nc1nccc(-c2cccnc2)n1,-23.3
Cc1cc(N2CCCN(Cc3cc(-c4ccccc4)no3)CC2)ccn1,-20.2
COc1ccc(S(=O)(=O)N(C)C[C@H]2Oc3c(NC(=O)c4nc5ccccc5s4)cccc3C(=O)N([C@H](C)CO)C[C@@H]2C)cc1,-54.7
CC(=O)Nc1ccc(S(=O)(=O)Nc2nc3ccccc3nc2Nc2ccc(C)cc2)cc1,-30.1
Cc1noc(-c2ccc(N(C)Cc3ccncn3)nc2)n1,-11.3
Cc1cccc(CNc2nc(-c3nnc(-c4ccc(F)cc4)o3)nc3ccccc23)c1,-101.0*
CCCN1CCN(c2ncnc3c(-c4ccc(OC)cc4)nsc23)CC1,70.3
Cn1cc(C(=O)NCc2cncc3c2CCN(S(C)(=O)=O)C3)cn1,-3.7
Cc1cccc(C(C(=O)NCc2noc(-c3ccco3)n2)N(C)C)c1 (centres undefined),5.5
CC(=O)c1ccc2c(c1)N(CCCN1CCN(CCO)CC1)c1ccccc1S2,28.5
Cc1ccc(-c2nc(CNS(=O)(=O)c3c(C)cc(C)cc3C)c(C)o2)cc1,-22.9
Cc1ccc(C2(O)CCN(C(=O)c3ccc(-c4ccccc4)[nH]3)CC2)nc1,-45.1
Cc1ccc(NC(=O)CN2C(=O)CCc3cc(S(=O)(=O)N4CCC(C)CC4)ccc32)cc1Cl,-102.6*
CCS(=O)(=O)N1CC2(CCN(C(=O)[C@H]3CCCO3)CC2)c2ccccc21,1.6
COc1ccc(S(=O)(=O)Nc2nnc(CC(C)C)s2)cc1,7.0
CCc1ccc(NC(=O)C(=O)NCCc2sc(-c3ccc(OC)cc3)nc2C)cc1,26.8
CC(C)N(C)Cc1ncn2c1CN(C(=O)Cc1cccs1)CCC2,-1.9
C[C@H](CO)N1C[C@H](C)[C@@H](CN(C)C(=O)Cc2cccnc2)Oc2cc(C#Cc3ccccc3F)ccc2S1(=O)=O,-107.7*
COc1cc(Cl)ccc1C(=O)NCC1CCCN(C)C1 (centres undefined),-1.9
O=C(CCC1CCCC1)N1CCC2(CC1)Nc1ccc(Cl)cc1-n1cccc12,57.3
Cc1nccn1CC1CCCN(Cc2ccc(Cn3cccn3)cc2)C1 (centres undefined),-8.5
SMILES,Tgondii IFNg
CCn1c2cc(C)oc2c2cnn(Cn3nnc4ccccc43)c(=O)c21,-37.9
Cc1ccc(-c2nc(C(=O)NC(C)C)c3n2CCCCC3)cc1,-78.1*
CC1=C(C(=O)NC2CCN(Cc3ccccc3)CC2)C2(CCCCC2)OC1=O,-15.4
CN(C)c1ccc(NC(=O)c2c(O)c3ccccc3n(-c3ccccc3)c2=O)cc1,120.7
COc1ccc(CCNc2cnn(-c3ccccc3)c(=O)c2Cl)cc1OC,-82.8*
O=S(=O)(NCCc1csc(-c2ccc(Cl)cc2)n1)c1ccccc1F,-20.4
COc1cc2c(cc1OC)C(Nc1ccc(Br)cc1)=NC1(CCCC1)C2,-85.1*
O=S(=O)(c1ccc(Br)cc1)N1CCC2(CC1)Nc1cc(F)ccc1-n1cccc12,32.3
COc1cccc(NC(=O)N2CCC(c3nc(C(=O)N4CCCCC4)c(C)o3)CC2)c1,178.0
Cc1ccc(NC(=O)Cn2ncc3c(N4CCN(c5ccccc5)CC4)ncnc32)c(Cl)c1,197.0
O[C@H]([C@H](O)[C@@H]1CO1)[C@H]1CO1,7.5
COc1cccc(-c2nc(-c3noc4ccc(C(=O)N5CCCO5)cc34)co2)c1,156.4
Nc1ccc(-c2ccc(F)c(CO)c2)cn1,8.6
CC(C)(C)c1ccc(-c2nnnn2-c2ccc(Cl)c(Cl)c2)cc1,-9.1
O=C(Cn1ncc2c(N3CCOCC3)ncnc21)NCc1ccccc1Cl,74.3
O=C(NCC1CCN(Cc2cccnc2)C1)Nc1ccccc1Cl (centres undefined),6.1
COC(=O)[C@@H]1C[C@@H](N(C)C)CN1C(=O)c1cc2ccccn2n1,-6.2
Cc1ccc(S(=O)(=O)N2CCC3(CC2)NCCN=C3NCc2ccccc2C)c(C)c1,0.8
CC(C)CC(NC(=O)c1cccc(Cl)c1)C(=O)O (centres undefined),-35.2
Cc1ccnc(CC(C)N(C)C(=O)c2cnn(Cc3ccccc3)c2)c1 (centres undefined),-1.7
CCCN1C(=O)CCc2cc(NC(=O)c3cc(Cl)ccc3OC)ccc21,-92.5*
CCN(CC)CC1CCN(c2ncc3ncnc(Nc4ccc(F)c(Cl)c4)c3n2)CC1,4.0
O=C(Cn1ncc2c(N3CCN(c4ccccn4)CC3)ncnc21)NCc1ccc(F)cc1,-99.9*
CCOc1ccc(C(=O)Nc2ccc(-c3nc(Cn4cc(C)cn4)c(C)o3)cc2)cc1,-90.6*
Cc1oc(-c2ccccc2)nc1CNS(=O)(=O)c1ccc(F)cc1,-6.5
SMILES,Tgondii IFNg
COC(=O)c1c(NCc2cccc(OC)c2)c2cccc(Cl)c2[nH]c1=O,-47.5
C=CCn1cc(CN2CCN(S(=O)(=O)CC)CC2)c(C)n1,0.1
C=CCn1c2ccccc2n2c(C(=O)CC)c(-c3ccccc3)nc12,-97.7*
Cn1ncc(-c2nc(-c3ccc(Cl)cc3)cs2)c1N,-83.2*
COc1ccc(NC(=O)c2c(O)c3cccnc3n(-c3ccc(F)cc3)c2=O)cc1F,131.7
Cc1nnsc1CN(C)C(=O)c1cc(Cn2ccc3ccccc32)[nH]n1,20.3
O=S(=O)(c1ccc(F)cc1)N1CCn2cnc(COc3cccnc3)c2C1,-8.2
Cc1ccc(NC(=O)Nc2ccc(C#N)cc2)cc1Cl,-70.6*
CCC(C(=O)N1CCN(c2ccccn2)CC1)n1c2ccccc2c2cnn(C)c(=O)c21 (centres undefined),-73.2*
CCn1nc(C)c(NS(=O)(=O)c2ccc(F)c(Cl)c2)c1C(=O)OC,-44.9
CO[C@@H]1CCN(C(=O)c2cnc(C)cn2)[C@H]1Cc1ccccc1,73.8
CN(C)C(=O)Cc1nnc2n1CCN(Cc1cnn(C)c1)C2,-6.1
CC(C)(C)CC(Nc1nc(-c2cccnc2)nc2c1CNC2)c1cccnc1 (centres undefined),-17.7
Fc1cccc(CN2CCCC3(COCCN(CC4CC4)C3)C2)c1 (centres undefined),-43.2
O=C(CCCc1cn[nH]c1)N1CCC(N2CCCC(C(=O)N3CCCC3)C2)CC1 (centres undefined),-12.5
CO[C@@H]1CN(C)C(=O)c2cc(NC(=O)Nc3ccccc3F)ccc2OC[C@@H](C)N(C(=O)c2cnccn2)C[C@H]1C,44.3
COc1cccc(-c2ccc(O)cc2)n1,27.8
CCN1CCC2(CCC1=O)CC(NC(=O)c1ccncc1)c1ccccc1O2 (centres undefined),-9.5
O=C(Cn1ncc2c(N3CCN(c4ccccc4)CC3)ncnc21)Nc1cccc(F)c1,-84.7*
CO[C@@H]1CN(C)C(=O)c2cc(NC(=O)c3nc4ccccc4s3)ccc2OC[C@@H](C)NC[C@@H]1C,-32.4
C=C1SC(=Nc2ccccc2Cl)N(C(=O)c2sc3ccccc3c2Cl)C1(C)C,-28.2
CC(C)c1cc(C(=O)N(C)CCC(O)c2ccccc2)n(C)n1 (centres undefined),2.8

# Source: PubChem
